# A selection: hits, their analogues and other compounds. The true share with any hit is near 5.4%.
# SKKanGAS inh = S. pyogenes SKKanGAS growth inhibitors in kanamycin, primary screen, streptokinase expression inhibitor project, SKKanGAS strain, BacTiter-Glo luminescence | inhibition, % at 7.5 µM | actives 1.3% (n = 300,000) | 6 h;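 active = mean replicate score, as percent of positive control median, at least 50; inconclusive = mean below 50 but one replicate at or above 50; inactive = mean and every replicate below 50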;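 note: strain carries kanamycin resistance gene driven by streptokinase promoter and grows in 40 µg/ml kanamycin; loss of luminescence reflects streptokinase promoter inhibition or plain growth inhibition; 0% = median of DMSO wells and 100% = positive control at its reference dose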
# Beta cell apopt = inhibitors of cytokine-induced beta cell apoptosis, primary screen, luminescence; AID 435005, 2010; protection from apoptosis, % (concentration not given with the values); actives 0.8% (n = 300,000); INS-1E cytokine-induced death, ATP luminescence, 48 h; percent of positive-control rescue, neutral wells zero;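 active = Every replicate reaches about 75%, or at least half do and their mean reaches it too, limit read from the data; inconclusive = At least half of replicates reach the limit but their mean does not; inactive = Under half of replicates reach the limit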;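 note: 0% = cytokine-treated negative control wells and 100% = positive control rescue; higher means more ATP so stronger rescue from cytokine killing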
# Calb FLC = C. albicans growth inhibition with fluconazole, primary screen, CaCi-2 strain, Alamar Blue fluorescence. actives 0.57% (n = 300,000). C. albicans CaCi-2 (fluconazole-resistant clinical isolate) + fluconazole, 48 h. AID 1979, 2009. growth inhibition, % (no concentration beside the values);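 active = growth inhibition above about 58% in most replicates, limit read from the data, passing the limit was not always enough; inconclusive = exactly half the replicates above a set limit; inactive = most replicates below a set limit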;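 note: all wells also contain fluconazole at 8 µg/ml as a sub-toxic cotreatment; 0% = median of DMSO wells and 100% = median of geldanamycin control wells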
# Mdm2 MdmX PPI = inhibitors of human Mdm2-MdmX association, primary screen, cell-based, luminescence, split luciferase, SaOS-2, uHTS; SaOS-2 split-luciferase Mdm2/MdmX complementation; inhibition, % at 8 µM; actives 3% (n = 330,000);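 active = inhibition of at least 50% at 8 µM in the primary screen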
# MPTP inh = mitochondrial permeability transition pore inhibitors, primary screen, biochemical, isolated mouse mitochondria, absorbance. actives 1.4% (n = 360,000). AID 602449, 2012. inhibition, % at 10 µM. Ca2+ swelling absorbance, 30 min;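 active = inhibition of 50% or more, scaled per plate between neutral and stimulator controls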;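 note: 0% = DMSO wells given calcium and 100% = 1 mM EGTA wells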
# CSC inhib = cancer stem cell viability inhibitors, primary screen, luminescence; cancer stem cell-like cells viability; inhibition, % at 7.5 µM; actives 1.1% (n = 300,000); AID 2717, 2010; in the data active = inhibition above about 75%; inconclusive = no clear call, values can overlap the other calls; tested in HMLE shEcad cells
# * marks the source's active call; other numbers are inactive results; ? = inconclusive; nt = no result shown.
SMILES,SKKanGAS inh,Beta cell apopt,Calb FLC,Mdm2 MdmX PPI,MPTP inh,CSC inhib
CNNC(=S)Nc1cccc(C(F)(F)F)c1,-4,-4,-8,-13,3,2
CCCCC(CC)CN1C(=O)/C(=C/c2ccncc2)SC1=S (configuration not stated),87*,88*,-7,21,0,107*
CCOC(=O)C1=C(N)Oc2cc(O)ccc2C1c1cccc(Cl)c1 (configuration not stated),38,-3,-7,46,4,82*
COC(=O)c1ccc(/C=C/C(=O)OCC(=O)Nc2cc(C)on2)cc1,nt,-4,nt,-13,-1,-15
N#C/C(=C\c1ccc(/C=C(/C#N)c2nn(CCO)c(N)c2C#N)cc1)c1nn(CCO)c(N)c1C#N,67*,-1,-5,-27,1,-1
O=c1cc(N2CCCCC2)c(-c2ccccc2)nn1Cc1ccc(Cl)cc1Cl,105*,9,20,24,3,83*
CC(=O)Nc1ccc(C(=O)OCC(=O)N(c2ccccc2)C2CCS(=O)(=O)C2)cc1 (configuration not stated),nt,1,nt,2,-1,nt
Cc1ccc(Cl)c(OC(=O)C2CSC3(C)CCC(=O)N23)c1 (configuration not stated),-14,nt,-4,14,-1,-10
O=S(=O)(c1ccccc1)N1CCN(c2ccnc3cc(Cl)ccc23)CC1,3,33,22,30,13,5
COc1ccc(NC(=O)CSc2ccc([N+](=O)[O-])cc2)cc1S(=O)(=O)N1CCOCC1,nt,nt,nt,-10,-2,nt
CCOc1cccc2sc(Nc3nc4ccc(NC(C)=O)cc4s3)nc12,71*,28,25,-10,1,-10
COc1ccc2c(c1)c(CC(=O)Nc1cccc(S(N)(=O)=O)c1)c(C)n2C(=O)c1ccc(Cl)cc1,86*,7,10,27,7,38
O=C(CSc1nc(O)cc(=O)n1-c1ccccc1)c1ccc(Br)cc1,40,-6,-4,-18,0,-12
CCOC(=O)C1CCN(S(=O)(=O)c2cccc(C(=O)Nc3ccccc3)c2)CC1,-6,-2,6,24,0,-11
O=C(OCc1nc2ccccc2s1)c1ccco1,-4,-1,30,5,-2,-10
O=C(NCc1ccco1)/C(=C\c1ccco1)NC(=O)c1ccc(Br)o1,0,-16,-2,-14,1,7
CCC(C)n1c(-c2cccs2)nc2nc3ccccc3nc21 (configuration not stated),1,4,35,20,-2,64*
O=C/C=C/c1c(-c2ccccc2)cc2oc3ccccc3cc1-2,10,1,9,-3,2,98*
COc1ccc(NC(=O)c2cc(-c3ccccc3Cl)on2)cc1,-2,1,-3,-29,-1,34
COc1ccc(CNC(=O)[C@H](C)NC(=O)C2CCN(C(=O)[C@H](CCSC)NC(=O)OC(C)(C)C)CC2)cc1,0,-3,2,-8,0,-10
COc1ccccc1C(=O)NCC(=O)NC(C)CCc1ccccc1 (configuration not stated),-6,-20,-21,4,0,-7
O=C(Nc1nnc(-c2ccccc2Cl)o1)c1ccc(S(=O)(=O)N2CCCCCC2)cc1,107*,nt,1,37,nt,64
O=C(/C=C\c1ccc(-c2cccc([N+](=O)[O-])c2)o1)N1CCOCC1,-6,2,97*,-25,0,-5
CCOC(=O)c1c(-c2ccccc2Cl)cn2ccccc12,13,-9,91*,8,2,11
CC(C)(C)c1nn(-c2ccccc2)c2[nH]c(=O)c(C=O)cc12,4,-23,-1,38,0,88*
SMILES,SKKanGAS inh,Beta cell apopt,Calb FLC,Mdm2 MdmX PPI,MPTP inh,CSC inhib
CC1CCC(C(C)C)C(OC(=O)C[n+]2cccc(C(N)=O)c2)C1 (configuration not stated),3,-7,4,12,1,nt
CC(=O)c1ccc(-c2cc([C@H]3[C@H]4C=CC[C@@H](C)[C@@H]4C(=O)N3Cc3ccccc3)ccc2F)cc1,33,0,-5,16,-2,115*
O=C(NNc1ccc(O)cc1)c1ccc(Br)cc1,1,-6,95*,-6,-2,44
c1ccc2c(c1)[nH]c1c(N3CCCC3)ncnc12,15,47,11,17,0,nt
CN(C)/C=C(\C=N\OCc1ccc(Cl)cc1Cl)C(=O)Nc1ccc(Cl)c(Cl)c1,113*,-1,-24,5,15,85*
CC(C)(C)c1cc(CSC(=S)NC2CCS(=O)(=O)C2)c(Br)c(C(C)(C)C)c1 (configuration not stated),96*,-40,-2,18,29,97*
COc1ccc(-c2sc3cc4c(cc3c2C#CC2(O)CCCCC2)OCO4)cc1,nt,-9,nt,6,2,112*
Cc1nnc(SCC2=C(C(=O)O)N3C(=O)C(NC(=O)Cn4cnnn4)C3SC2)s1 (configuration not stated),106*,nt,5,-4,3,-9
CC(=O)c1ccc(OCC(=O)OC(C)C(=O)NC2CCCCC2C)cc1 (configuration not stated),nt,1,nt,0,1,-8
CCOC(=O)[C@@H](C)N(C(=O)OC(C)(C)C)S(=O)(=O)N(Cc1ccccc1)[C@H](C(=O)OC)C(C)C,nt,nt,nt,nt,2,nt
COc1cnc(-c2ccccc2)nc1Oc1ccc(C(C)(C)C)cc1,93*,nt,-2,2,6,49
O=S(=O)(NCC(c1ccco1)N1CCN(c2ccc(F)cc2)CC1)c1ccc2c(c1)OCCO2 (configuration not stated),6,1,114*,22,0,nt
NC(=O)C1CCN(C2=C(Cl)C(=O)c3ccccc3C2=O)CC1,-8,15,4,12,10,85*
Cc1ccc(/C=C2/N=C(c3ccccc3)NNC2=O)cc1,6,nt,-1,9,-1,nt
COc1cc(/C=C2\SC(=O)NC2=O)ccc1Oc1ccc([N+](=O)[O-])cc1[N+](=O)[O-],13,18,14,8,27,46
O=C(NCc1ccccn1)NC12CC3CC(CC(C3)C1)C2,3,2,-9,-5,0,-20
O=C(Nc1nc(-c2ccccc2)cs1)C1CCCO1 (configuration not stated),-8,nt,4,-28,0,nt
O=C(CC1C(=O)NCCN1Cc1ccc(F)cc1)NCCOc1cccnc1 (configuration not stated),-2,1,4,1,0,-2
O=c1c2cc(-c3ccccc3)sc2nc2n1CCC2,50*,-1,-17,-60,nt,-2
CC(=O)c1cccc(NC(=S)NC(=O)c2cccc(C)c2)c1,-11,-4,24,nt,-1,-3
CCN1C(=O)/C(=C\c2ccc(-c3ccc([N+](=O)[O-])cc3OC)o2)SC1=Nc1cccc(C(=O)O)c1,56*,nt,?,nt,4,nt
